For eleven compounds, Percent Effect results are on record in ChEMBL document CHEMBL3988442, “University of Dundee, Small-Polar-MMV Screening Library” (2021).

For some of these results: Entries with a potency or affinity are not part of this list.

Design in all cases: scale not given: direction of the effect not stated beside the values
Assay [1] addresses Protein translocase subunit SecA (Escherichia coli (strain K12)) (UniProt P10408). As to the kind of experiment: Assay to Identify E. coli SecA ATPase Inhibitors. Particulars: 30 µM. It counts as functional.
Assay [2] deals with T1, Ubiquitin-activating enzyme e1, putative (Leishmania donovani (strain BPK282A1)) (UniProt E9BSI1).
T1 sequence (whole entry): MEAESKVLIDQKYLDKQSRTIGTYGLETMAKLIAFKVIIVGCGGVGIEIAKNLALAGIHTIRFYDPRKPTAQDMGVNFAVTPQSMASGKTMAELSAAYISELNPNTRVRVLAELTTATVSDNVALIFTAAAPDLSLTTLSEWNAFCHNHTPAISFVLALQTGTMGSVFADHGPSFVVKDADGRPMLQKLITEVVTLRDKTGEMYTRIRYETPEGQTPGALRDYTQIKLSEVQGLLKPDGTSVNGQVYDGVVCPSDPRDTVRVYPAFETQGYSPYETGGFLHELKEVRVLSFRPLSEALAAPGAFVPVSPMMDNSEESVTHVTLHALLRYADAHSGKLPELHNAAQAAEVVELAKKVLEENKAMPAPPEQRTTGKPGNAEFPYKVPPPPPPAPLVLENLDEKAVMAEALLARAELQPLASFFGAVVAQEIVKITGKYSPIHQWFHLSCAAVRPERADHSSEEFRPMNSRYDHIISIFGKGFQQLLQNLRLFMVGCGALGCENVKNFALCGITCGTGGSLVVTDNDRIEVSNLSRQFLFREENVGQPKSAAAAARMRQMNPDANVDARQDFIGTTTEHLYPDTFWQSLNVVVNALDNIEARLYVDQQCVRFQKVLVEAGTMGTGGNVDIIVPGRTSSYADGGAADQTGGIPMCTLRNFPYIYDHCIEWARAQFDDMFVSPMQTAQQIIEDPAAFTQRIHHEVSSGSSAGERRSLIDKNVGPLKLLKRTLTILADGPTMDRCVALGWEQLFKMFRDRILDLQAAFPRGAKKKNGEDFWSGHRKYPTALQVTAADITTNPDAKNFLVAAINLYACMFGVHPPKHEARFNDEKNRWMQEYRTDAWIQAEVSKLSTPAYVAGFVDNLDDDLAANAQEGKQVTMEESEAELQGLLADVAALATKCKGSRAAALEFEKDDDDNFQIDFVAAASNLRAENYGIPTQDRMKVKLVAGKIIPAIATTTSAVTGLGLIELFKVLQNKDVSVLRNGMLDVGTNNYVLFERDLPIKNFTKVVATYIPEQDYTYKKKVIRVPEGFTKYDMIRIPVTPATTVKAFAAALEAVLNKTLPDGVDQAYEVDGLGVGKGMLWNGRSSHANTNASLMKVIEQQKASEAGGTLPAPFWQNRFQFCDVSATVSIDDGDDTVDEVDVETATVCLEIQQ
As to the kind of experiment: Leishmania donovani Ubiquitin Activating Enzyme (LdE1). The assay is classed as functional. Particulars: 30 µM.

Assay [3] deals with AMP-activated protein kinase, AMPK (Homo sapiens) (UniProt P54646+O43741+P54619+Q9UGJ0+Q9Y478+Q13131+Q9UGI9). As to the kind of experiment: AMP-dependent Kinase enzyme assay. An in vitro enzyme assay that detects ADP turnover that is directly proportional to AMPK activity. This uses naive AMPK that is activated during the assay with MK-8722. The assay is classed as functional. Particulars: 30 µM.

Assay [4] concerns the target Sialic acid-binding Ig-like lectin 9 (Homo sapiens) (UniProt Q9Y336). As to the kind of experiment: Hs-Siglec9 ALPHAscreen SOP 20170721. Particulars: 10 µM.
The subject of another assay is Trypanosoma cruzi. As to the kind of experiment: Trypanosoma cruzi phosphomannomutase and mannose-1-phosphate guanylyltransferase assay. Particulars: 10 µM. It counts as functional.
The target in assay [5] is T2, Arginase-2, mitochondrial (Homo sapiens) (UniProt P78540).
T2 sequence (whole entry): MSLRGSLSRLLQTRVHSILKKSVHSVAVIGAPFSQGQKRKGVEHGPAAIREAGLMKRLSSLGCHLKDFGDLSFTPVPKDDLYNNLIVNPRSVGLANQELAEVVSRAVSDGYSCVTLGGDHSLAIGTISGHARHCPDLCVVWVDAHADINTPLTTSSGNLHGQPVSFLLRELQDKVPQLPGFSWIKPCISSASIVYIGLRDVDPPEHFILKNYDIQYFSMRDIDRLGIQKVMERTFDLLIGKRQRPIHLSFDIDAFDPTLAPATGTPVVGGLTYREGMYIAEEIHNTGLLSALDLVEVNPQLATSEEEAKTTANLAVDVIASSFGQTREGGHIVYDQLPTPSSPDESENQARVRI
As to the kind of experiment: in vitro enzyme assay to detect the production of urea directly proportional to the activity of Arginase II. Note: in the data most compounds retested in dose-response had high values. The assay is classed as functional. Particulars: 33.3 µM.

Assay [6] has as its target T3, Proteasome subunit beta (Trypanosoma cruzi) (UniProt O96673).
T3 sequence (whole entry): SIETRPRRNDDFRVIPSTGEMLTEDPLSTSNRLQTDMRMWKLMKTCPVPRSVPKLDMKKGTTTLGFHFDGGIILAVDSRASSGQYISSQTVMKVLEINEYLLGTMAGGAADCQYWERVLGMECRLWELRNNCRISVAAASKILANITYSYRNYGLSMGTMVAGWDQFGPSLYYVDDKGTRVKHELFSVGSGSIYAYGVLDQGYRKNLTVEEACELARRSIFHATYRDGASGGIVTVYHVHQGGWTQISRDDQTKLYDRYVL
As to the kind of experiment: Trypanosoma cruzi proteasome chymotrypsin-like activity (TcProtChymo) assay. Note: in the data most compounds retested in dose-response had high values. The assay is classed as functional. Particulars: 9.37 µM.

For another assay, the species on record is Homo sapiens. As to the kind of experiment: To identify inhibition of the IFN signalling (Jak-Stat) pathway via expression of an eGFP reporter gene under the control of an IFN-stimulated response element (ISRE) containing MxA promoter. The assay is classed as functional. Particulars: 30 µM. (Reporter assays use an easily measured gene product as a stand-in for the process of interest.)

The target in assay [7] is T4, Tyrosyl-tRNA synthetase, putative (Trypanosoma cruzi (strain CL Brener)) (UniProt Q4DSP6).
T4 sequence (whole entry): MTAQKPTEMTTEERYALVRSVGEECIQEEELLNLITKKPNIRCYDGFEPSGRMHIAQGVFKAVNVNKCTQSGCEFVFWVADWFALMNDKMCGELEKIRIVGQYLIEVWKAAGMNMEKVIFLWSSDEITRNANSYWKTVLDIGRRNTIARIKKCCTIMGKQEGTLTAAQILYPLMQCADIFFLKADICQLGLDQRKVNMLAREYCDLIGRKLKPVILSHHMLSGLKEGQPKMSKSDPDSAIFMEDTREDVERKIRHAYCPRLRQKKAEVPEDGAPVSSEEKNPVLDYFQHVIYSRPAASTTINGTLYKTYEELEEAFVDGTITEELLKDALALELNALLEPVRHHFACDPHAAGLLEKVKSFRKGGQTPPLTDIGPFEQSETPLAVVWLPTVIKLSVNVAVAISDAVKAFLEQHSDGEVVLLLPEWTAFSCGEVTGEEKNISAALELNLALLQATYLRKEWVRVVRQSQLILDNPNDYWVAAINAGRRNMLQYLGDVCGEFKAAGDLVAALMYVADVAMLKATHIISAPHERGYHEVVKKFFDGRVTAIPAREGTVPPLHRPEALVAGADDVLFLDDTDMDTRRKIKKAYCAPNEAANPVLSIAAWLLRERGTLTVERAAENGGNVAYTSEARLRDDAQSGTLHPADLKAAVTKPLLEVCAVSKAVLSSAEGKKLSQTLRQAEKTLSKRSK
As to the kind of experiment: Trypanosoma cruzi tyrosyl tRNA synthetase (TcYRS) _High Tyrosine SOP. Note: in the data most compounds retested in dose-response had high values. It counts as functional. Particulars: 30 µM.

Assay [8] has as its target T4, Tyrosyl-tRNA synthetase, putative (Trypanosoma cruzi (strain CL Brener)). As to the kind of experiment: Trypanosoma cruzi tyrosyl tRNA synthetase (TcYRS) SOP. Particulars: 30 µM. It counts as functional.
The target in assay [9] is Chromo domain-containing protein 1 (Saccharomyces cerevisiae (strain ATCC 204508 / S288c) (Baker's yeast)) (UniProt P32657). As to the kind of experiment: ScCHD-1 Enzyme Inhibition Assay. Note: in the data most compounds retested in dose-response had high values. The assay is classed as functional. Particulars: 30 µM.
Sequence of Chromo domain-containing protein 1 (Saccharomyces cerevisiae (strain ATCC 204508 / S288c) (Baker's yeast)) (P32657 whole entry, the tested form may be a part): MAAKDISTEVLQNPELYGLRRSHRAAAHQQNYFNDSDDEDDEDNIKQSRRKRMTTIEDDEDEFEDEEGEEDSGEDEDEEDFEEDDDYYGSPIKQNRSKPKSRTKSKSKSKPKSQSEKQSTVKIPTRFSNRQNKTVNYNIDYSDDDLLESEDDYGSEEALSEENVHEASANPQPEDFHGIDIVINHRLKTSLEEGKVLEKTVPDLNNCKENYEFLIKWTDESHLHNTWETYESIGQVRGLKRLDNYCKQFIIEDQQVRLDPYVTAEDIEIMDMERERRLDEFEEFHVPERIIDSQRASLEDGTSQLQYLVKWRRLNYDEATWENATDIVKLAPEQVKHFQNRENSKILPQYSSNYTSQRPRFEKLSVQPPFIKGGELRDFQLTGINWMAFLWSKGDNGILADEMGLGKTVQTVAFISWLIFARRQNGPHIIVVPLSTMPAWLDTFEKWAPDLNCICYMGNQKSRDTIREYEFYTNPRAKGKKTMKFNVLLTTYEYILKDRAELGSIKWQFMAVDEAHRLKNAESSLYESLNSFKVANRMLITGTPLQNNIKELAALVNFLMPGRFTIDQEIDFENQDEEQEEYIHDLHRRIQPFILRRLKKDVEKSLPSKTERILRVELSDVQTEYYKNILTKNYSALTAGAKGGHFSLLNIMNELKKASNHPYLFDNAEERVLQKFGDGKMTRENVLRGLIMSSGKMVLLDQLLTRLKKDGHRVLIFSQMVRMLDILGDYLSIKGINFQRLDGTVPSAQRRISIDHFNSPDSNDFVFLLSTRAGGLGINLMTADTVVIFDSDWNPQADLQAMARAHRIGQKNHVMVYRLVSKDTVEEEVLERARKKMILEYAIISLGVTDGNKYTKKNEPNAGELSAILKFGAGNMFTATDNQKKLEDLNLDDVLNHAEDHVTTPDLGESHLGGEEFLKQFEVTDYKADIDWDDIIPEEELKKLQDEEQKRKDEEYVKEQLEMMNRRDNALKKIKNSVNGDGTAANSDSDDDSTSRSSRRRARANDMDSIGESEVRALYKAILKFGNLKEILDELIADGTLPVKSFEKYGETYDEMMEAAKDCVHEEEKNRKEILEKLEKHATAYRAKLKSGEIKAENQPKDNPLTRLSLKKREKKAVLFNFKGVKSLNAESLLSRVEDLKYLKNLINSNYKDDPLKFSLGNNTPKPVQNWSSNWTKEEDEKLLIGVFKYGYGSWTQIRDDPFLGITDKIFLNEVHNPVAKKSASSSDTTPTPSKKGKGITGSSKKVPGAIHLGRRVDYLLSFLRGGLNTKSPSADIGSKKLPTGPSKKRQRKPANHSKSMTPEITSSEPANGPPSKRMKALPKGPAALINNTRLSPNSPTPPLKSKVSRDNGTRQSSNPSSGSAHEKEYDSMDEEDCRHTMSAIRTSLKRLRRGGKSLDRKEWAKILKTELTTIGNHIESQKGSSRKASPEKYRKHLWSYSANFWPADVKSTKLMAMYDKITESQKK

Sequence of Sialic acid-binding Ig-like lectin 9 (Homo sapiens) (Q9Y336 whole entry): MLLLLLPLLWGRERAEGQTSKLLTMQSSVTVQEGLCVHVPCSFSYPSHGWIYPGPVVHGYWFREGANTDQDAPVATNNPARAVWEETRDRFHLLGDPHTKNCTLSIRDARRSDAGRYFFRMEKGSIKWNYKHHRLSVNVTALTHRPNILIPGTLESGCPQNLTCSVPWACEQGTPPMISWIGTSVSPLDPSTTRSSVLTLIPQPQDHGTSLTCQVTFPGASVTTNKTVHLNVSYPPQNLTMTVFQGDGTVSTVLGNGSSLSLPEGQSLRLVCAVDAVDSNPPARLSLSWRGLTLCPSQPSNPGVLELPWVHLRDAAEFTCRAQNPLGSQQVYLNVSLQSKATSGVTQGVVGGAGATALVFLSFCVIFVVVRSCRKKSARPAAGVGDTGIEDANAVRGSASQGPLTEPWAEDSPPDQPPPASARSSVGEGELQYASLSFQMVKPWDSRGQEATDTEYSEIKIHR
Sequence of Protein translocase subunit SecA (Escherichia coli (strain K12)) (P10408 whole entry): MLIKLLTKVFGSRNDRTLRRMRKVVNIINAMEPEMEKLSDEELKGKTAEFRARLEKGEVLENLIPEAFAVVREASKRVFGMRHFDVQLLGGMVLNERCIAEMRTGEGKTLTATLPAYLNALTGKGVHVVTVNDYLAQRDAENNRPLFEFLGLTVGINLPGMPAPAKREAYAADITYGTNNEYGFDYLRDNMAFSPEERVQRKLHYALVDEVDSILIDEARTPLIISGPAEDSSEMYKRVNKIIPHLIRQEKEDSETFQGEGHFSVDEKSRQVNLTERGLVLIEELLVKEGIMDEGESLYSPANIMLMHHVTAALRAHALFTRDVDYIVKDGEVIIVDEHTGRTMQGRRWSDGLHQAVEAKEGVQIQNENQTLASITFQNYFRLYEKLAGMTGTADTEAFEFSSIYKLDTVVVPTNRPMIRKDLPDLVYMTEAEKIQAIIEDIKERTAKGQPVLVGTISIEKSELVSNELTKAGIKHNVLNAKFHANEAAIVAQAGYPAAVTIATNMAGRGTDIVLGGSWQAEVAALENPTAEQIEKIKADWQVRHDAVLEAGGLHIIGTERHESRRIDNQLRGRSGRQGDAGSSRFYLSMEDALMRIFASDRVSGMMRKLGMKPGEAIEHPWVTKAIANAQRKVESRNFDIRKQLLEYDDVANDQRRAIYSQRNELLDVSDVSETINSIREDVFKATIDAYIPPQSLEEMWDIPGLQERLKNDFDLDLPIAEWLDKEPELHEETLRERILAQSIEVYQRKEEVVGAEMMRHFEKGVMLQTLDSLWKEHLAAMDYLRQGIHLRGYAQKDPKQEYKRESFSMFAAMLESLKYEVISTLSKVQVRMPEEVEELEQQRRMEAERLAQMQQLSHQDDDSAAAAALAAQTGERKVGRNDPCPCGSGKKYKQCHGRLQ

In the case of `N#Cc1cccnc1N1CCC2(CCCN(C3CCOCC3)C2=O)C1` (stereo unspecified), the Percent Effect in assay [1] was -3.31%; in [2] it was 5.48%; in [3] it was 0.329%; in assay [4], 1.41%; in the assay with Trypanosoma cruzi, 2.58%; in assay [5], -3.99%. Besides, the Percent Effect in assay [6] was 8.82%; in the assay listed under Homo sapiens it was 7.98%; in assay [7] it was 1.04%; in [8] it was 1.24%; in assay [9], -4.64%.

As for `CS(=O)(=O)N1CCC(O)(Cn2c(C3CC3)nc3ccccc3c2=O)CC1`, the Percent Effect in [1] is -6.42%; in assay [2], 1.35%; in assay [3] it was 8%; in assay [4] it was 2.72%; in the assay with Trypanosoma cruzi, -4.35%; in assay [5], -0.232%. Besides, the Percent Effect in assay [6] is 5.77%; in the assay filed under Homo sapiens it was 11.6%; in [7], -1.07%; in assay [8], -3.9%; in assay [9], 7%.

Consider `COc1ccc(-c2nnc(SC(C)C(=O)NCC(C)C)[nH]2)c(OC)c1` (stereo unspecified), for which the Percent Effect in [1] was -3.62%; in assay [2], 10.5%; in [3] it was 2.87%; in assay [4], 6.11%; in the assay with Trypanosoma cruzi, 1.27%; in assay [5], -3.55%. Besides, the Percent Effect is 13.5% in assay [6]; 91.3% in the assay filed under Homo sapiens; 3.19% in [7]; 18.2% in assay [8]; 2.44% in [9].

As for `O=C(N[C@@H]1CN(Cc2ccccc2)C[C@@H]2CCCO[C@@H]21)C1CC1`, the Percent Effect in assay [1] is 3.31%; in assay [2], 10.7%; in assay [3], 0.707%; in assay [4] it was 7.92%; with Trypanosoma cruzi, -2.32%; in assay [5] it was -49.3%. Also, the Percent Effect in assay [6] is 4.96%; in the assay listed under Homo sapiens, -2.02%; in assay [7], 7.29%; in [8], 22.5%; in [9], -7.85%.

As to `Cc1noc([C@H]2COC[C@H]3CN(C(=O)Cc4ccc(F)cc4)C[C@H]32)n1`, the Percent Effect in assay [1] is -6.71%; in assay [2], 10.8%; in assay [3], -2.57%; in [4], 13.3%; in the assay on Trypanosoma cruzi, 3.91%; in assay [5], 3.75%. Besides, the Percent Effect is 7.18% in assay [6]; -8.46% in the assay filed under Homo sapiens; 5.94% in assay [7]; 11% in [8]; -1.22% in [9].

As for `Cn1c(C2CC2)nc2c1CCN(CCOc1ccc(C#N)cc1)C2`, the Percent Effect was -3.25% in assay [1]; -15.6% in assay [2]; 4.37% in assay [3]; 6.69% in [4]; 2.43% in the assay with Trypanosoma cruzi; -1.07% in [5]. In addition, the Percent Effect in [6] was 4.22%; in the assay listed under Homo sapiens, -24.9%; in [7], 6.8%; in assay [8], 2.44%; in [9], -8.18%.

`CCN(Cc1ccc2c(c1)OCCO2)C(=O)NCc1nc(C)cs1`: the Percent Effect in [1] is 0.275%; in [2], 10.4%; in assay [3], -0.784%; in assay [4], -5.04%; in the assay with Trypanosoma cruzi, -0.294%; in [5] it was 4.84%. Also, the Percent Effect is 14.6% in [6]; 11.4% in the assay listed under Homo sapiens; 4.76% in assay [7]; 11.8% in [8]; -19.3% in [9].

As to `CC1CN(CC(=O)Nc2nncs2)CCN1c1nccs1` (stereo unspecified), the Percent Effect was 1.26% in assay [1]; 8.11% in assay [2]; -4.77% in [3]; -8.19% in [4]; -5.29% with Trypanosoma cruzi; 0.924% in [5]. For the same compound, the Percent Effect was 16.5% in assay [6]; 25.9% in the assay listed under Homo sapiens; 4.95% in assay [7]; 18.3% in assay [8]; -4.83% in assay [9].

Turning to `COc1nccc(N2CCN(Cc3ccc(C)cc3)C(=O)C2)c1C#N`, the Percent Effect in assay [1] is -1.96%; in assay [2] it was 15.6%; in assay [3] it was -4.99%; in [4], 5.78%; in the assay with Trypanosoma cruzi, 8.16%; in assay [5], -33.1%. Further, the Percent Effect in [6] was 13.3%; in the assay listed under Homo sapiens, -2.81%; in assay [7], 8.6%; in assay [8], 21%; in [9] it was 9%.

With `Cc1ccc(CN2C[C@@H]3COC[C@H](C(=O)N4CCCCO4)[C@@H]3C2)o1`, the Percent Effect in assay [1] was -1.82%; in assay [2] it was 13.3%; in assay [3], 7.57%; in [4], 2.5%; in the assay on Trypanosoma cruzi, 1.57%; in assay [5], -1.17%. Moreover, the Percent Effect in assay [6] was 4.32%; in the assay listed under Homo sapiens, 0.512%; in assay [7] it was 7.45%; in assay [8], 19.2%; in [9], -3.93%.

As to `CC(C)NC(=O)N1CCC2(COCc3cnc(-c4cccnc4)nc32)C1` (stereo unspecified), the Percent Effect was -3.55% in assay [1]; 2.7% in assay [2]; 6.5% in assay [3]; 0.534% in assay [4]; -6.94% in the assay with Trypanosoma cruzi; 4.78% in [5]. The Percent Effect is 12% in [6]; 6.17% in the assay filed under Homo sapiens; 1.08% in [7]; 5.13% in assay [8]; 2.74% in assay [9].
